# The source made the active and inactive calls.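 How the source made its calls: active means cell event count below 40, meaning activity score above 60 where score is 100 minus count; inactive means the rest.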
# Experiment: LNCaP cell loss by flow event count, confirmation, cytotoxicity control for prostate differentiation activator project, single point (AID 1076);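 further: counts scatter-gated live cells after medium removal discards detached dead cells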
# Settings: flow cytometry event count, 4 d, stronger effect = lower value
Compound,cell event count (at 100 µM),"cell event count (event count, at 10 µM)"
COC(=O)c1cc2oc3ccccc3c2n1CC(=O)Nc1ccccc1OC,169 (inactive),184
O=C(CCN1C(=O)COc2ccccc21)NCCCN1CCN(c2ccc(F)cc2)CC1,117 (inactive),146
CC(C)n1c(=S)[nH]c2c1c(=O)[nH]c(=O)n2C,221 (inactive),146
Cn1c(=O)[nH]c(=O)c2c1nc(Br)n2CCCSc1nc2ccccc2o1,8 (inactive),96
COc1ccc(Cc2noc(-c3ccc(C)cc3)n2)cc1,70 (inactive),152
Cc1cc(N2CCN(C)CC2)nc2ccc(NC(=O)c3ccc(Br)o3)cc12,4 (inactive),96.5
Cc1oc(-c2ccc(Cl)cc2)nc1CN1CCC(C(=O)NCCCN2CCCC2=O)CC1,51 (inactive),115
COc1ccc(C)cc1NC(=O)CCC(=O)Nc1ccc2nc(N3CCN(C)CC3)cc(C)c2c1,19 (inactive),369
O=c1cc(-c2ccccc2)[nH]c2ccccc12,9 (active),76
CN(C)c1ccc(-c2nn3c(-c4ccc(Cl)cc4Cl)nnc3s2)cc1,6 (active),65.5
CC1(C)CC(=O)c2cc(OCC(=O)NCCCN3CCN(c4ccc(F)cc4)CC3)ccc2O1,17 (inactive),112
Cn1c(C(=O)NCCC2=CCCCC2)cc2c(=O)n3ccccc3nc21,191 (inactive),132
CCN1CCCC1CNC(=O)c1cc2c(-c3ccc(Cl)cc3)nn(C)c2s1 (centres undefined),14 (inactive),88.5
O=C(CCNC(=O)Cn1ccc2ccccc2c1=O)NCCCN1CCN(c2ccc(F)cc2)CC1,156 (inactive),91.5
Cc1ccccc1-c1nc(CN2CCC(C(=O)NCC3CCCO3)CC2)c(C)o1 (centres undefined),71 (inactive),139
Cc1ccc(NC(=O)CCNS(=O)(=O)c2ccc3c(c2)oc(=O)n3C)c(C)c1,350 (inactive),129
COc1ccc(-c2cc(C(F)(F)F)nc(N3CCN(c4ccc(F)cc4)CC3)n2)cc1OC,184 (inactive),96
CCN(CC)CCNC(=O)c1ccc(N2CCCCC2)c(NS(=O)(=O)c2ccc(C)cc2)c1,17 (inactive),197
Cc1ccc(Cl)cc1N1CCN(C(=O)c2cc3c(=O)n(C)c4ccccc4c3n2C)CC1,31 (active),10.5
Cc1cccc(-c2nc(CN3CCCC(C(=O)NC4CCCCC4)C3)c(C)o2)c1 (centres undefined),28 (inactive),170
COc1ccc(Nc2nc(N3CCCC3)c3ccccc3n2)cc1,50 (inactive),180

Compound,cell event count (at 100 µM),"cell event count (event count, at 10 µM)"
Cc1ccccc1-c1nc(CN2CCC(C(=O)NCCC3=CCCCC3)CC2)c(C)o1,11 (inactive),93.5
CCN(CCCNS(=O)(=O)c1ccc2c(c1)oc(=O)n2C)c1cccc(C)c1,27 (inactive),151
CC(C)(C)OC(=O)N1CCC(C(=O)N2CCCCCC2)CC1,223 (inactive),123
Cc1ccccc1CS(=O)(=O)CCC(=O)NCCCN1CCN(c2ccccc2F)CC1,108 (inactive),71
CCOC(=O)CSc1nnc(CNC(=O)c2ccccc2OC)n1-c1ccc(OC)cc1,256 (inactive),156
Cc1ccc(C)c(N2CCN(CCCNC(=O)Cn3cc4c(n3)CCCCC4)CC2)c1,3 (active),53.5
CCn1c(=O)cc(OCC(=O)NCCCN2CCN(c3cccc(Cl)c3)CC2)c2ccccc21,20 (inactive),307
COc1ccc2c(c1)CCc1c(C(=O)Nc3cc(C)n(Cc4ccc(Cl)cc4)n3)noc1-2,43 (inactive),406
CCOC(=O)N1CCN(S(=O)(=O)c2ccc(C(=O)Nc3nc4ccccc4s3)cc2)CC1,145 (inactive),172
Cc1ccc(NC(=O)N2CCCN(Cc3ccc(F)cc3)C2)cc1C,13 (inactive),142
CC(C)(C)c1ccc(C(O)CCCN2CCC(C(O)(c3ccccc3)c3ccccc3)CC2)cc1 (centres undefined),12 (inactive),90
Cc1oc(-c2ccc(Cl)cc2)nc1CN1CCCC(C(=O)NCCCN2CCCC2=O)C1 (centres undefined),43 (inactive),258
O=c1cc(N2CCc3ccccc3C2)[nH]c(=O)n1C1CCCCC1,143 (inactive),76.5
Cc1oc(-c2cccc(Cl)c2)nc1CN1CCC(C(=O)NCc2cccnc2)CC1,38 (inactive),150
Cc1nc2ncnn2c(C)c1CCC(=O)NCCCN1CCN(c2cccc(Cl)c2)CC1,95 (inactive),148
CCOC(=O)C1=C(C)N=c2s/c(=C\c3ccncc3)c(=O)n2C1c1ccc2c(c1)OCO2 (centres undefined),17 (inactive),272
CCn1c(=S)ccc2ccc(OC)cc21,139 (inactive),118
O=C(CCn1c(=O)[nH]c2ccccc2c1=O)NCCCN1CCN(c2cccc(Cl)c2)CC1,14 (inactive),354
Cc1nnc(NCc2n[nH]c(=O)c3ccccc23)c2ccccc12,47 (inactive),219
COc1ccc(N2CCN(CCCNC(=O)C3CCCN(S(=O)(=O)c4cnc[nH]4)C3)CC2)cc1 (centres undefined),31 (inactive),92.5
Cc1ccc(C)c(N2CCN(CCCNC(=O)Cn3cc4c(n3)CCC(C)C4)CC2)c1 (centres undefined),5 (inactive),276

Compound,cell event count (at 100 µM),"cell event count (event count, at 10 µM)"
Cc1oc(-c2ccc(Cl)cc2)nc1CN1CCCC(C(=O)N2CCN(C(=O)c3ccco3)CC2)C1 (centres undefined),19 (inactive),120
CCOc1ccccc1NC(=O)c1nc[nH]c1C(=O)Nc1ccccc1OCC,20 (inactive),248
CN1CCN(CC(=O)Nc2ccc(Cl)cc2Cl)CC1,117 (inactive),198
CCN(CC)CCCNC(=O)c1cc(-c2cccc(Cl)c2)on1,170 (inactive),376
O=C(CCCCCn1c(=O)[nH]c2ccccc2c1=O)NCCCN1CCN(c2ccccc2F)CC1,18 (inactive),336
Cc1ccc(-c2noc(CCC(=O)NCCCN3CCN(c4ccc(F)cc4)CC3)n2)cc1,14 (inactive),98
COc1ccc(-n2cc(-c3ccccc3)c3c(N4CCN(CCO)CC4)ncnc32)cc1,12 (inactive),174
CCCCOC(=O)CSc1nc2c(cc1C#N)C(=O)CC(C)(C)C2,203 (inactive),194
COC(=O)Nc1sccc1C(=O)Nc1sccc1C(=O)OC,144 (inactive),182
O=C(NCCCN1CCN(c2cccc(Cl)c2)CC1)c1cccc(N2CCCC2=O)c1,222 (inactive),176
CC(C)(C)C1CCc2onc(C(=O)Nc3cnn(Cc4ccc(F)cc4)c3)c2C1 (centres undefined),66 (inactive),242
CC1CCCCN1CCNC(=O)c1cc2c(-c3ccccc3F)nn(C)c2s1 (centres undefined),255 (inactive),384
O=C(c1ccccc1)c1ccc(N2CCNCC2)cc1,135 (inactive),168
COc1ccc(-n2c3c(cc(C(=O)N4CCC(C)CC4)c2=O)C(=O)CC(C)(C)C3)cc1,115 (inactive),93
CCCCCn1c(=N)n(CC(O)COc2ccccc2OC)c2ccccc21 (centres undefined),20 (inactive),138
O=C(Cc1ccc(-n2cccc2)cc1)NCc1cccs1,160 (inactive),133
COc1ccccc1N1CCN(C(=O)CCn2c(=O)[nH]c3ccsc3c2=O)CC1,206 (inactive),224
CCCOc1ccc2nc(NC(=O)OC)[nH]c2c1,12 (inactive),102
CCOc1ccc(NC(=O)COc2nsnc2N2CCCCC2)cc1,23 (active),63.5
Cc1ccccc1-c1nc(CN2CCCC(C(=O)NCc3cccnc3)C2)c(C)o1 (centres undefined),124 (inactive),135
Cc1ccccc1-c1nc(CN2CCCC(C(=O)NCCCN3CCOCC3)C2)c(C)o1 (centres undefined),145 (inactive),175

Compound,cell event count (at 100 µM),"cell event count (event count, at 10 µM)"
CCOC(=O)c1ccc(NC(=O)Nc2ccc3c4c(cccc24)C(=O)N3CC)cc1,70 (inactive),254
N#CC(C(=O)c1ccco1)c1ccccn1 (centres undefined),40 (active),40.5
COc1ccc(N2CCN(CCCNC(=O)C3(S(=O)(=O)c4ccc(Cl)cc4)CC3)CC2)cc1,93 (inactive),136
CCCS(=O)(=O)N1CCCC(C(=O)NCCCN2CCN(c3ccc(F)cc3)CC2)C1 (centres undefined),49 (inactive),47
Cc1cc(NC(=O)c2noc3c2CCc2ccccc2-3)n(-c2ccccc2)n1,146 (inactive),367
CC(C)(O)c1cn(-c2nonc2N)nn1,249 (inactive),106
Cc1cccc(-c2nc(CN3CCCC(C(=O)NC4CCCCCC4)C3)c(C)o2)c1 (centres undefined),17 (inactive),222
COc1ccccc1NC(=O)c1nc[nH]c1C(=O)Nc1ccccc1OC,103 (inactive),257
CCn1c(=N)n(CC(O)COc2cccc(C)c2)c2ccccc21 (centres undefined),2 (active),50.5
CCN(CC)CCNC(=O)c1cc2c(-c3ccc(Cl)cc3)nn(C)c2s1,25 (active),25
CCc1ccc(-c2nc(CN3CCC(C(=O)NCCc4ccc(OC)c(OC)c4)CC3)c(C)o2)cc1,17 (inactive),204
Cc1ccc(Nc2cc(=O)n(C3CCCCC3)c(=O)[nH]2)cc1C,3 (active),62.5
O=C(CCN1C(=O)COc2ccccc21)NCCCN1CCN(c2ccccc2F)CC1,186 (inactive),204
Cn1c(C(=O)NCCCN2CCN(c3cccc(Cl)c3)CC2)cc2c(=O)n(C)c3ccccc3c21,46 (inactive),251
CCc1ncc(C(O)c2cccc(OC)c2OC)n1C (centres undefined),285 (inactive),172
COC(=O)C1=C(C)N=c2s/c(=C/c3cccs3)c(=O)n2C1c1cccs1 (centres undefined),125 (inactive),320
CCN(CC)CC(=O)Nc1ccc(-c2nc3cc(NC(=O)CN(CC)CC)ccc3o2)cc1,1 (inactive),140
CCOC(=O)N1CCN(C(=O)C2CCCN(Cc3nc(-c4ccc(Cl)cc4)oc3C)C2)CC1 (centres undefined),10 (inactive),126
COc1ccc2cc3c(N)nn(C(=O)Cc4ccccc4OC)c3nc2c1,20 (inactive),287

# — PubChem BioAssay AID1076 (NMMLSC, 2008)
